# Data published in PubChem BioAssay (Tox21).
# Results filed as inconclusive are left out. Activity calls are given as the source filed them. Calls follow the shape of the dose curve; as a rule, active = well fitted activation curve with a large enough effect in the signal ratio in the repeat runs (not every such curve was filed as active); inconclusive = weak or mixed curves; inactive = flat fitted curve, though single readings scatter; the % refers to the signal ratio.
# Experiment: qHTS assay to identify small molecule agonists of the TGF-beta/Smad signaling pathway (AID 1346859)
# Conditions: SBE-bla HEK293T, TGF-beta/Smad beta-lactamase reporter, 5 h; series mostly up to 76.8 µM
# Excerpt: U.S. Tox21 Program National Center for Advancing Translational Sciences [NCATS] NIH Chemical Genomics Center [NCGC] U.S. Environmental Protection Agency [EPA] National Institutes of Environmental Health Sciences [NIEHS] National Toxicology Program [NTP] U.S. Food and Drug Administration [FDA] Tox21 Assay Overview: Transforming growth factor beta (TGF-beta) superfamily consists of a large number of structurally related dimeric proteins that act as hormones or local mediators in regulating a wide range of biological functions. This superfamily includes TGF-betas themselves, the bone morphogenetic proteins (BMPs) and the activins. These ligands induce oligomerization of serine/threonine receptor kinases and phosphorylate the cytoplasmic signaling molecules of Smad protein family. CellSensor SBE-bla HEK 293T cell line (Life Technologies, Carlsbad, CA), responsive to TGF-beta was used to screen Tox21 10K compound library for identification of agonists/antagonists of the Smad signaling pathway. This cell line contains a beta-lactamase reporter gene under control of the Smad binding element (SBE) stably integrated into HEK 293T cells.
# Tox21 Assay Protocol Summary: SBE-bla HEK 293T cells were dispensed at 4,000/well in 6 uL of assay medium into black wall/clear-bottom 1536-well plates using a Multidrop Combi (ThermoFisher Scientific, Waltham, MA) dispenser. After the assay plates were incubated at 37 C and 5% CO2 for an overnight, 23 nL of compounds dissolved in DMSO, positive controls or DMSO only was transferred to the assay plate by a Pintool station (Kalypsys, San Diego, CA). The assay plates were incubated at 37 C and 5% CO2 for 5 hr. One uL of LiveBLAzer B/G FRET substrate (Life Technologies) was added using a Flying Reagent Dispenser (Aurora Discovery, San Diego, CA) and the plates were incubated at room temperature for 2 hr. Fluorescence intensity (405 nm excitation, 460 nm and 530 nm emissions) was measured using an Envision plate reader (PerkinElmer, Shelton, CT).
row,SMILES,outcome
1,Nc1ccc(-c2ccc(N)c(N)c2)cc1N,inactive
2,Oc1cc(Cl)ccc1Cl,inactive
3,COP(=S)(OC)Oc1cc(Cl)c(Cl)cc1Cl,inactive
4,CC(O)CCO (stereo not given),inactive
5,S=C1NCCN1,inactive
6,CC(C)(C)c1ccccc1O,inactive
7,O=Cc1ccco1,inactive
8,CCCCC(CC)COC(=O)c1ccc(C(=O)OCC(CC)CCCC)c(C(=O)OCC(CC)CCCC)c1 (stereo not given),inactive
9,CCC(=O)O[C@H]1CC[C@H]2[C@@H]3CCC4=CC(=O)CC[C@]4(C)[C@H]3CC[C@]12C,inactive
10,CCC(C)c1ccc(O)cc1 (stereo not given),inactive
11,Oc1cc(Cl)c(Cl)cc1Cl,inactive
12,c1nc[nH]n1,inactive
13,Clc1nc(Cl)nc(Cl)n1,inactive
14,O=[N+]([O-])c1cccc2ccccc12,inactive
15,CCCCN(CC)c1c([N+](=O)[O-])cc(C(F)(F)F)cc1[N+](=O)[O-],inactive
16,CNC(=O)Oc1cccc2c1OC(C)(C)O2,inactive
17,C[C@]12CCC(=O)C(O)=C1CC[C@@H]1[C@@H]2CC[C@]2(C)C(=O)CC[C@@H]12,inactive
18,CC(C)C(=O)OCC(C)(C)C(OC(=O)C(C)C)C(C)C (stereo not given),inactive
19,CCCCCCCCC(=O)NCc1ccc(O)c(OC)c1,inactive
20,CCC(C)(C)c1ccc(O)cc1,inactive

row,SMILES,outcome
1,C=CCc1ccc(OC)cc1,inactive
2,COP(=O)(OC)OC,inactive
3,NNC(=S)NN,inactive
4,CC1(C)C(C=C(Cl)Cl)C1C(=O)OC(C#N)c1cccc(Oc2ccccc2)c1 (stereo not given),inactive
5,CCCCCCCCOC(=O)c1ccccc1C(=O)OCCCCCCCC,inactive
6,CCN(CC)C(=O)SCc1ccc(Cl)cc1,inactive
7,Cc1cc(C)cc(C)c1,inactive
8,Nc1cccnc1,inactive
9,c1cc(OCC2CO2)ccc1Cc1ccc(OCC2CO2)cc1 (stereo not given),inactive
10,CCOc1cc(Oc2ccc(C(F)(F)F)cc2Cl)ccc1[N+](=O)[O-],inactive
11,CCN(CC)C(=O)/C(Cl)=C(\C)OP(=O)(OC)OC,inactive
12,c1ccc(NNc2ccccc2)cc1,inactive
13,Nc1ccc(Cl)c(Cl)c1,inactive
14,COc1ccc(C=O)cc1,inactive
15,CCc1cccc(CC)c1N(COC)C(=O)CCl,inactive
16,C[C@]12CCC(=O)C[C@@H]1CC[C@@H]1[C@@H]2CC[C@]2(C)[C@@H](O)CC[C@@H]12,inactive
17,CCC(CC)Nc1c([N+](=O)[O-])cc(C)c(C)c1[N+](=O)[O-],inactive
18,COc1ccc(C(CN(C)C)C2(O)CCCCC2)cc1 (stereo not given),inactive
19,c1ccc(P(c2ccccc2)c2ccccc2)cc1,inactive
20,CCN(CC)N=O,inactive
